This is a sample that favours compounds with a hit; in the whole collection about 3.5% have one here.
FBW7 activator = human FBW7 E3 ligase activation, primary screen. 650,000 compounds, 0.13% hits. Q969H0. normalized activity (activation), % at 26.1 µM. AlphaScreen FBW7–phospho-cyclin E peptide binding, activator screen; in the data active means normalized activity above about 1.9%;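 further: purified mutant Fbw7 with reduced substrate affinity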
Target sequence (Q969H0 whole entry, looked up): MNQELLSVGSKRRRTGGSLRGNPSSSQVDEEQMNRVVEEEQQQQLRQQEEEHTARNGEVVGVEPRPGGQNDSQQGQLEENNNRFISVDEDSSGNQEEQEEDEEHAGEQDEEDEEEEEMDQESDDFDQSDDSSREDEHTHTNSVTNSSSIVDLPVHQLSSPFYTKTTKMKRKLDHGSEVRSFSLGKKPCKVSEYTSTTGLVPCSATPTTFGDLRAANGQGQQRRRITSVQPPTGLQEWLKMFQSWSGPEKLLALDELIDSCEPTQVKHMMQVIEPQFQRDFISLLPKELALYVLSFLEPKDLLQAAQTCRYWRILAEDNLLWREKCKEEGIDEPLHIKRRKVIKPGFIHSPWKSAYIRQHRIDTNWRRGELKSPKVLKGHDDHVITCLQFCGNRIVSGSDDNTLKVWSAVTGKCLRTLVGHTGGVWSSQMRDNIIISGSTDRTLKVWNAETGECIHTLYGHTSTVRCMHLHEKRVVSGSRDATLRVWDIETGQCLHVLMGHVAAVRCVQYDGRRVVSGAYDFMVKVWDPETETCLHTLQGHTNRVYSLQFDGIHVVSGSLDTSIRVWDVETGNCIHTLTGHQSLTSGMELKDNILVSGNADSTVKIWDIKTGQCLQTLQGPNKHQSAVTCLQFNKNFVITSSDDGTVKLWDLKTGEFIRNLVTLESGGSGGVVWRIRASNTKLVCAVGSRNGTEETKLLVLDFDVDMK
GPR151 activ = activators of human GPR151. Q8TDV0. PathHunter beta-arrestin GPR151 cells, luminescence. activation, % at 11.2 µM. 650,000 compounds, 1% hits; in the data active means activation above about 4.9%
MITF inh = human MITF inhibition, primary screen; O75030; AlphaScreen MITF homodimerization, bead proximity signal; inhibition, % at 2.6 µM; 650,000 compounds, 0.91% hits; AID 1259374; in the data active means inhibition above about 50%
TEAD-YAP inh = TEAD-YAP interaction inhibition | inhibition, % at 9.12 µM | AID 1259422 | 640,000 compounds, 1.4% hits | HEK-TIYL cells, TEAD-Gal4/YAP UAS-luciferase luminescence; in the data active means inhibition above about 32%
GPR151 conf act = confirmation of human GPR151 activators; shares compounds with GPR151 activ; GPR151 PathHunter beta-arrestin cells, luminescence, 90 min; % of EA-reagent control over plate median; activation, % at 11.2 µM; 6,700 tested, under 10 active;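 active means mean percent activation across replicates above the confirmation screen cutoff of 4.91%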
GPR119 counter = activates human GPR119 in a GPR151 counter-screen. shares compounds with GPR151 activ. GPR119 PathHunter beta-arrestin cells, luminescence, 90 min; 0 = compound-well median, 100 = enzyme-acceptor control. activation, % at 11.2 µM. 6,700 compounds, 0.3% hits. AID 1508611;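 active means mean percent activation in the counterscreen above 29.09%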;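 further: counterscreen on off-target GPR119 to flag nonselective hits from the GPR151 activator screen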
Each line names hits and unclear results; the compound was inactive in the other large screens (follow-up assays come after a bar, where shown); ! = a repeat was not active.

CC1CCN(C(=O)CSc2nc3[nH]ncc3c(=O)[nH]2)CC1	GPR151 activ 7.7 | GPR151 conf act inactive | GPR119 counter inactive
CC1Oc2nc3ccccc3cc2CN(Cc2ccc3c(c2)OCO3)C1=O (centres undefined)	none
Nc1c(C(=O)Nc2ccc(Cl)cc2)sc2nc3c(c(-c4cccs4)c12)CCCC3	none
COc1ccccc1NC(=O)c1ccc(NC(=O)COC(=O)c2ccc(O)cc2)cc1	GPR151 activ 5.4 | GPR151 conf act inactive | GPR119 counter inactive
CCC(C)n1c(SCc2c(F)cccc2Cl)nc2ccsc2c1=O (centres undefined)	none
CC(Oc1cccc(Br)c1)C(=O)Nc1ccc2c(c1)OCO2 (centres undefined)	GPR151 activ 5.4 | GPR151 conf act inactive | GPR119 counter inactive
CCS(=O)(=O)N1CCN(Cc2ccccc2Br)CC1	none
CCC(c1nnnn1Cc1ccc(OC)cc1)N1CCN(C(=O)c2ccco2)CC1 (centres undefined)	none
O=C(CC(=O)c1ccccc1O)c1ccc(Br)cc1	GPR151 activ 5.4 | GPR151 conf act inactive | GPR119 counter inactive
COc1cc(OC)cc(-c2nc(-c3ccccc3)no2)c1	none
CC1=C(C(=O)Nc2ccccc2C)C(c2ccccc2)C(C#N)=C(SCC(=O)Nc2cc(C)ccc2C)N1 (centres undefined)	GPR151 activ 12.0 | GPR151 conf act inactive | GPR119 counter inactive
O=C(/C=C/c1c(F)cccc1Cl)NCc1ccncc1	GPR151 activ 7.2 | GPR151 conf act inactive | GPR119 counter inactive
Nc1ncnc(N/N=C/c2ccccc2)c1[N+](=O)[O-]	none
COc1ccc(NC(=O)CCC2CCCCC2)c([N+](=O)[O-])c1	GPR151 activ 6.5 | GPR151 conf act inactive | GPR119 counter inactive
CCOC(=O)c1ccsc1NC(=S)NCc1ccccc1	none
O=C1N=C(N2CCCC2)S/C1=C\c1cn[nH]c1-c1ccccc1	GPR151 activ 7.6 | GPR151 conf act inactive | GPR119 counter inactive
CCCC(=O)Nc1ccc(C(=O)N2CCN(c3cccc(Cl)c3)CC2)cc1	GPR151 activ 6.3 | GPR151 conf act inactive | GPR119 counter inactive
COCc1ccc(CN2CCCC(N(C)CCc3ccccc3)C2)o1 (centres undefined)	GPR151 activ 5.1 | GPR151 conf act inactive | GPR119 counter inactive
CC(C)n1cc(-c2ccc3cnc(Nc4ccc(-n5cnc(N6CCOCC6)n5)cc4)nc3c2Cl)cn1	none
O=C(c1ccc2c(=O)n(Cc3ccc(Cl)cc3)c(=S)[nH]c2c1)N1CCN(Cc2ccc3c(c2)OCO3)CC1	none
Cc1cc(/C=c2/sc3nc4ccccc4n3c2=O)c(C)n1-c1ccc(Cl)c(Cl)c1	none
CC(C)(c1ccc(O)cc1)c1ccc(O)cc1	none
Cc1cc(C)n(Cc2cccc(F)c2)c(=O)c1C#N	none
Cc1nc2ccccc2n1CCNS(=O)(=O)c1ccc(F)cc1	GPR151 activ 6.4 | GPR151 conf act inactive | GPR119 counter inactive
COc1ccc2oc(-c3ccccc3)c(C(=O)Nc3nccs3)c2c1	GPR151 activ 6.2 | GPR151 conf act inactive | GPR119 counter inactive
COc1ccc(-c2cc(=O)oc3c(O)c(O)ccc23)cc1	GPR151 activ 8.2 | GPR151 conf act inactive | GPR119 counter inactive
CCCSc1nnc2c(n1)OC(c1ccc(SC)cc1)Nc1ccccc1-2 (centres undefined)	GPR151 activ 5.6 | GPR151 conf act inactive | GPR119 counter inactive
O=C(CN1CCC(O)CC1)N1c2ccccc2Sc2ccc(C(F)(F)F)cc21	GPR151 activ 8.4 | GPR151 conf act inactive | GPR119 counter inactive
Cc1oc(-c2ccc(Cl)cc2)nc1CS(=O)CC(=O)NC1CCCCC1 (centres undefined)	GPR151 activ 8.3 | GPR151 conf act inactive | GPR119 counter inactive
O=C(c1ccc(C(=O)n2nnc3ccccc32)cc1)n1nnc2ccccc21	none
NC(=O)CSc1ncnc2c1nnn2Cc1ccc(F)cc1	none
O=S(=O)(N/N=C/c1ccc2c(c1)OCCO2)c1ccccc1	none
COCCn1c(SCC(=O)NC2CCCC2)nnc1-c1ccncc1	none
CCOc1ncccc1C(=O)NC1(C)CCS(=O)(=O)C1 (centres undefined)	GPR151 activ 6.2 | GPR151 conf act inactive | GPR119 counter inactive
COc1ccc(NC(=O)C2CC(=O)NC(=Nc3ccc(C)c(C)c3)S2)cc1 (centres undefined)	none
CC(C)Oc1ccc(/C=C2/SC(N3CCOCC3)=NC2=O)cc1	GPR151 activ 7.0 | GPR151 conf act inactive | GPR119 counter inactive
CCCC(=O)Nc1ccc(OC)c(Cl)c1	none
O=S(=O)(NCc1cccnc1)c1ccc(Cl)cc1	none
CC(C)n1cnc2c(NCCO)nc(Nc3ccc(-n4ccnc4)cc3)nc21	GPR151 activ 5.4 | GPR151 conf act inactive | GPR119 counter inactive
O=C(N/N=C/c1ccncc1)C1CC1(c1ccccc1)c1ccccc1 (centres undefined)	GPR151 activ 5.9 | GPR151 conf act inactive | GPR119 counter inactive
COc1cc(NC(=O)c2ccc(-c3cccc([N+](=O)[O-])c3)o2)ccc1NC(=O)C(C)C	none
COc1ccc(N(CC(=O)N2CCCCC2)S(=O)(=O)c2ccc(C)cc2)cc1	none
Cc1cccc(NC(=O)c2nc(S(C)(=O)=O)ncc2Cl)c1	none
CCOC(=O)c1cnc2c(Cl)c(Cl)ccc2c1NC1CCCCC1	none
O=C(O)c1cccc(-n2nnnc2-c2ccccc2)c1	GPR151 activ 5.8 | GPR151 conf act inactive | GPR119 counter inactive
CCCC(=O)Oc1ccc(N(C(=O)CCC)S(=O)(=O)c2ccc(Cl)cc2)c2ccccc12	none
O=C(CSc1nnc(-c2ccccc2O)o1)N1CCc2ccccc21	GPR151 activ 6.3 | GPR151 conf act inactive | GPR119 counter inactive
CC(C)Cn1c(=O)[nH]c2nc(-c3cnn(C)c3)cnc21	none
O=C(NCc1cccnc1)c1cccc(Nc2ccc3ncccc3c2)n1	GPR151 activ 5.3 | GPR151 conf act inactive | GPR119 counter inactive
Cc1cc(-c2nnc3n2CCC3)c(C)n1-c1ccccc1	GPR151 activ 5.7 | GPR151 conf act inactive | GPR119 counter inactive
COc1ccc(NC(=O)Nc2nnc(SCc3ccc(F)cc3)s2)cc1	none
CC(CN1c2ccccc2Sc2ccccc21)N(C)C (centres undefined)	GPR151 activ 7.4! | GPR151 conf act inactive | GPR119 counter inactive
COc1ccc(OC)c(-n2c(C)cc(/C=C3/C(=N)N4C=CSC4=NC3=O)c2C)c1	none
CCN1CCN(c2nc3cc(OC)ccc3cc2CNCc2ccsc2)CC1	none
O=C(Nc1ccc(Br)cc1)c1cccc(N2C(=O)C3CCCCC3C2=O)c1 (centres undefined)	GPR151 activ 7.5 | GPR151 conf act inactive | GPR119 counter inactive
CC(=O)C1=C(C)NC(=O)NC1c1ccc(Cl)cc1 (centres undefined)	none
O=C1N[C@H](CO)C(=O)N2C[C@@H](NCc3nc(-c4ccc(F)cc4)cs3)C[C@@H]12	GPR151 activ 7.7 | GPR151 conf act inactive | GPR119 counter inactive
CCCc1ccc2c(N)c(C(=O)Nc3nc(C(F)(F)F)ccc3Cl)sc2n1	none
